This is a sample that favours compounds with a hit; in the whole collection about 2.3% have one here.
MEKK2 mut-MEK5: signal of MEK5 binding to mutant human MEKK2 PB1 domain; bead flow cytometry, Alexa488-MEK5 binding to MEKK2 mutant; percent response, % at 10 µM; 290,000 compounds, 0.35% hits; AID 1530; in the data active = percent response above about 24%, passing the limit was not always enough
MEKK2 WT-MEK5: raises or lowers MEK5 binding to wildtype human MEKK2 PB1 domain | 290,000 compounds, 1.1% hits | AID 1531 | Q9Y2U5 | binding response (% of control), % at 10 µM | bead flow cytometry, Alexa488-MEK5 binding to MEKK2 WT; actives lie on both sides; in the data active = binding response below about 67% or above about 130%
UBC13 inh: blocks human UBC13 polyubiquitin chain formation; P61088; inhibition, % at 20 µM; TR-FRET; 330,000 compounds, 0.47% hits; AID 485273; in the data active = inhibition above about 45%, passing the limit was not always enough
Target sequence (P61088 whole entry, looked up): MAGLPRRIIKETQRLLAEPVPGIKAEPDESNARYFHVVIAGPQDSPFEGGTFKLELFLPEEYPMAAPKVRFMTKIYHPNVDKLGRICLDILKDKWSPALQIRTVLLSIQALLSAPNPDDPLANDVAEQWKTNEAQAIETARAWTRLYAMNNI
MEKK3 PB1 HTS: modulators (inhibitors or enhancers) of MEK5 binding to human MEKK3 PB1 domain | bead-based flow cytometry, Alexa488-MEK5 binding to MEKK3; actives lie on both sides; 0 = blocked by unlabeled MEK5, 100 = vehicle | binding response (% of control), % at 10 µM | 290,000 compounds, 1.4% hits;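 active = binding response more than 3 SD above or below the average of its plate-row segment, actives on both sides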;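 note: Alexa488 bead fluorescence after subtracting the streptavidin-only scavenger bead signal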
MEKK2wt confirm: raises or lowers MEK5 binding to wildtype human MEKK2, retest | AID 1892 | 5,900 compounds, 2.4% hits | bead flow cytometry, Alexa488-MEK5 binding to MEKK2 WT; actives lie on both sides | binding response (% of control), % at 10 µM | shares compounds with MEKK3 PB1 HTS; in the data active = binding response below about 16% or above about 210%; inactive = in between
MEKK2mut confirm: signal of MEK5 binding to mutant human MEKK2, retest; 5,900 compounds, 2% hits; bead flow cytometry, Alexa488-MEK5 binding to MEKK2 mutant; percent response, % at 10 µM; shares compounds with MEKK3 PB1 HTS; in the data active = percent response mostly above about 71%, no sharp cut-off; inactive = mostly below about 38%;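 note: higher means compound restores mutant binding toward wildtype level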
MEKK3 confirm: confirmation of inhibitors of MEK5 binding to human MEKK3. shares compounds with MEKK3 PB1 HTS. bead flow cytometry, Alexa488-MEK5 binding to MEKK3; active compounds read low. binding response (% of control), % at 10 µM. 5,900 compounds, 1.8% hits;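 active = binding response below 72% of control, or above a set upper limit, though filed actives all read lower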;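 note: lower values mean stronger disruption of MEK5 binding to MEKK3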
Large screens that a line does not name were inactive (follow-up assays come after a bar, where shown); [ ] = remark or other dose.

Cc1ccc(CC(=O)N2CCN(C(=O)C3CCCO3)CC2)cc1 (centres undefined)	none
O=C(c1ccc([N+](=O)[O-])cc1)N(C1=NCCCCS1)c1ccccc1	MEKK3 PB1 HTS 79[inhibitor] | MEKK2wt confirm inactive | MEKK2mut confirm inactive | MEKK3 confirm inactive
Cc1cc(C)c2cc(C#N)c(N3CCCN(C(=S)NCCCN(C)C)CC3)nc2c1	MEKK2 mut-MEK5 32.0 | MEKK2wt confirm inactive | MEKK2mut confirm inactive | MEKK3 confirm inactive
CCCOc1ccc(C(=O)CCNC(Cc2c[nH]c3ccccc23)C(=O)O)cc1 (centres undefined)	none
NC(=O)c1nn(-c2ccccc2)nc1NC(=O)Cn1nnc(-c2ccccc2)n1	MEKK3 PB1 HTS 132.0 | MEKK2wt confirm inactive | MEKK2mut confirm inactive | MEKK3 confirm inactive
CCNC(=S)N1CCC(NC(=O)C2CCCCC2)CC1	none
O=S(=O)(c1ccc(F)c(F)c1F)N1CCN(C(=S)NCc2ccccc2)CC1	none
OCCCCNCc1ccc(OCc2ccccc2)cc1	none
COc1cc(NC(=O)c2cccc(Cl)c2)ccc1NC(=O)c1cccs1	MEKK3 PB1 HTS 133.0 | MEKK2wt confirm inactive | MEKK2mut confirm inactive | MEKK3 confirm inactive
COc1cc(OC)cc(C(=O)NNC(=O)C(=O)Nc2cc(OC)c(Cl)cc2OC)c1	none
CCC(C)[C@H](NC(=O)NCc1cccs1)C(=O)OC (some centres undefined)	none
COc1ccccc1C1CN=NC12CCCc1ccccc1C2=O (centres undefined)	MEKK2 WT-MEK5 33[inhibitor], MEKK3 PB1 HTS 24[inhibitor] | MEKK2wt confirm inactive | MEKK2mut confirm inactive | MEKK3 confirm inactive
COc1ccc(/C(C)=N/NC(=O)c2cc(-c3cccnc3)nc3ccccc23)cc1	MEKK3 PB1 HTS 147 | MEKK2wt confirm inactive | MEKK2mut confirm inactive | MEKK3 confirm inactive
CSCCC(NC(=O)c1ccccc1)C(=O)NCCc1ccc2c(c1)OCCO2 (centres undefined)	none (no result: MEKK2 mut-MEK5, MEKK2 WT-MEK5, MEKK3 PB1 HTS)
CCOCCCNc1nc2c(-c3ccccc3)nnn2c2ccccc12	none
Cc1[nH]c2ccc(F)cc2c1CCNC(=O)C1CCCCC1C(=O)OCC(F)(F)F (centres undefined)	MEKK3 PB1 HTS 153 | MEKK2wt confirm inactive | MEKK2mut confirm inactive | MEKK3 confirm inactive
COc1ccc(CNCCC(c2ccc(OC(C)C)cc2)c2ccccc2OC)cc1 (centres undefined)	MEKK2 mut-MEK5 47, MEKK2 WT-MEK5 193 | MEKK2wt confirm inactive | MEKK2mut confirm inactive | MEKK3 confirm inactive
COc1ccc(-c2csc(N(CCCN(C)C)C(=O)c3cc(OC)c(OC)c(OC)c3)n2)cc1	none
Cn1cc(CN2CCc3sccc3C2)c(-c2ccccc2F)n1	none
COc1ccc(-c2nc(CSCC(=O)NC3CCCc4ccccc43)c(C)o2)cc1OC (centres undefined)	none
O=C(N=C1SC2CS(=O)(=O)CC2N1CCc1ccccc1)C1CC1 (centres undefined)	none
COc1ccc(C(CCNCc2ccc(OC(C)C)cc2)C(C)C)cc1 (centres undefined)	none
CCCC(=O)Nc1ccc2c(c1)nc(CCN1CCCCC1)n2C	none
CCOc1ccc(CC(=O)Nc2ccc(NC(=O)c3ccco3)cc2)cc1OCC	none (no result: UBC13 inh)
COc1cc(SC)ccc1C(=O)N1CCCCCC1	MEKK3 PB1 HTS 125.0 | MEKK2wt confirm inactive | MEKK2mut confirm inactive | MEKK3 confirm inactive
CCOC(=O)COc1c(Br)cc(C2NC(=O)NC(C)=C2C(C)=O)cc1OC (centres undefined)	MEKK3 PB1 HTS 131.0 | MEKK2wt confirm inactive | MEKK2mut confirm inactive | MEKK3 confirm inactive
O=C(COC(=O)CCC(=O)c1ccc(F)cc1)NCc1ccco1	MEKK3 PB1 HTS 74[inhibitor] | MEKK2wt confirm inactive | MEKK2mut confirm inactive | MEKK3 confirm inactive
CCN(CCNC(=O)C1CCN(Cc2nc(-c3cccc(Cl)c3)oc2C)CC1)c1ccccc1	MEKK2 WT-MEK5 188.0 | MEKK2wt confirm inactive | MEKK2mut confirm inactive | MEKK3 confirm inactive
CCN(C(=O)CN1CCCCC1)C1(C)C(=O)c2ccccc2C1=O	MEKK3 PB1 HTS 140.0 | MEKK2wt confirm inactive | MEKK2mut confirm inactive | MEKK3 confirm inactive

Screens: PubChem, several laboratories
